The target of assay [1] is Glucocorticoid receptor (Homo sapiens) (UniProt P04150). As to the kind of experiment: ATG_GR_TRANS: Attagene TRANS-FACTORIAL HepG2 Assay for human Glucocorticoid Receptor (GR) (AID 2282978; active = hit-call score of the fitted dose curve at least 0.9, where 1 is the maximum;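 note: activators score as hits since higher reporter transcript over DMSO is fitted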). The settings on record: HepG2 Attagene TRANS GR reporter, mRNA transcription. The essentials: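 Measurement of GAL4-UAS-driven reporter mRNA in human HepG2 liver cells 24 h post-dosing, using RT-PCR with fluorescent labelling and capillary electrophoresis; the transfected constructs report exogenous NR-GAL4 chimera activity, fitted upward against DMSO.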

Assay [2] deals with Oxysterols receptor LXR-alpha (Homo sapiens) (UniProt Q13133). In words: ATG_LXRa_TRANS: Attagene TRANS-FACTORIAL HepG2 Assay for human Liver X Receptor alpha (LXRa) (AID 2282980; active = hit-call score of the fitted dose curve at least 0.9, where 1 is the maximum). The conditions noted are these: HepG2 Attagene TRANS reporter, LXRa transactivation. In short, it runs like this: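 Transfect HepG2 with GAL4-UAS multiplex reporter constructs (TRANS format, chimeric receptor-GAL4); treat 24 h; extract RNA, reverse-transcribe, PCR-amplify, FAM-label, HpaI-digest; resolve fragments by capillary electrophoresis. Upward response vs DMSO.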

In assay [3] the target is Oxysterols receptor LXR-beta (Homo sapiens) (UniProt P55055). As to the kind of experiment: ATG_LXRb_TRANS: Attagene TRANS-FACTORIAL HepG2 Assay for human Liver X Receptor beta (LXRb) (AID 2282981; active = hit-call score of the fitted dose curve at least 0.9, where 1 is the maximum). The conditions noted are these: HepG2 Attagene TRANS GAL4-LXRb reporter, mRNA. In short, it runs like this: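 Gain-of-signal mRNA reporter endpoint, DMSO as negative control. Transiently transfected HepG2 cells carrying the NR-Gal4 chimera and GAL4-UAS reporter units were treated 24 h; transcripts quantified by RT-PCR and capillary electrophoresis fluorescence.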

For assay [4], the target named is Hepatocyte nuclear factor 4-alpha (Homo sapiens) (UniProt P41235). In words: ATG_HNF4a_TRANS: Attagene TRANS-FACTORIAL HepG2 Assay for human Hepatocyte Nuclear Factor 4 alpha (HNF4a) (AID 2282982; active = hit-call score of the fitted dose curve at least 0.9, where 1 is the maximum). The settings on record: HepG2 HNF4a transactivation reporter, mRNA readout. In short, it runs like this:
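Gain-of-signal mRNA induction, relative to DMSO vehicle, was read after 24 h compound treatment of HepG2 cells bearing transfected GAL4-UAS reporters. Detection used RT-PCR, 6-FAM primer extension and capillary electrophoresis.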

Assay [5] in a line: ATG_M_32_TRANS: Attagene TRANS-FACTORIAL HepG2 Assay for M32 Transcription Factor (Internal Marker) (AID 2282984; active = hit-call score of the fitted dose curve at least 0.9, where 1 is the maximum;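 note: transcript level of a background control reporter unit measured by RT-PCR and capillary electrophoresis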). The settings on record: HepG2 Attagene TRANS M32 internal marker reporter. The essentials: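 Capillary electrophoresis of 6-FAM-labelled reporter fragments gives the signal; data fitted for gain over DMSO negative control. Source: HepG2 cells bearing transient multiple reporter transcription units, 24 h exposure.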

The target in assay [6] is Nuclear receptor subfamily 4 group A member 2 (Homo sapiens) (UniProt P43354). As to the kind of experiment: ATG_NURR1_TRANS: Attagene TRANS-FACTORIAL HepG2 Assay for human Nuclear Receptor Related Protein 1 (NURR1) (AID 2282985; active = hit-call score of the fitted dose curve at least 0.9, where 1 is the maximum). The settings on record: HepG2 Attagene TRANS reporter, mRNA readout. In short, it runs like this: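 HepG2 / transient MRTU transfection / 24 h compound exposure / RT-PCR + CE fluorescence of reporter mRNA / gain-of-signal vs DMSO.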

The target of assay [7] is Transcriptional activator Myb (Homo sapiens) (UniProt P10242). As to the kind of experiment: ATG_Myb_CIS: Attagene CIS-FACTORIAL HepG2 Assay for human Myeloblastosis (Myb) Proto-Oncogene Transcription Factor (AID 2282986). The settings on record: HepG2 Attagene CIS-FACTORIAL Myb reporter transcription; actives raise or lower the signal. The essentials:
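Fluorescence signals from capillary electrophoresis of RT-PCR-amplified reporter cDNA give the read-out. Cells: HepG2 transfected with multiple cis-regulated reporter units. Exposure lasts 24 hours; DMSO defines baseline for gain or loss of signal.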

Assay [8] concerns the target Nuclear respiratory factor 1 (Homo sapiens) (UniProt Q16656). As to the kind of experiment: ATG_NRF1_CIS: Attagene CIS-FACTORIAL HepG2 Assay for human Nuclear Respiratory Factor 1 (NRF1) Orphan Gene (AID 2282987). The conditions noted are these: HepG2 NRF1 cis-element reporter, Attagene multiplex; actives raise or lower the signal. The essentials:
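Transcriptional reporter readout, one component of a 52-endpoint multiplexed HepG2 panel. Exposure 24 h; mRNA detected via RT-PCR and fluorescent capillary electrophoresis; fitting in both directions against DMSO.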

Assay [9] in a line: ATG_NFI_CIS: Attagene CIS-FACTORIAL HepG2 Assay for human Nuclear Factor I (NFI) (AID 2282989). The settings on record: HepG2 cis-regulatory reporter, NFI response element transcription; actives raise or lower the signal. The essentials: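 Read-out: reporter mRNA via RT-PCR plus capillary electrophoresis with fluorescence detection. Transiently transfected HepG2 (endogenous TF activity on cis promoters), 24 h compound exposure; gain or loss of signal fitted against DMSO.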

In assay [10] the target is Myc proto-oncogene protein (Homo sapiens) (UniProt P01106). As to the kind of experiment: ATG_Myc_CIS: Attagene CIS-FACTORIAL HepG2 Assay for human Myelocytomatosis (Myc) Proto-Oncogene Transcription Factor (AID 2282990). The conditions noted are these: HepG2, Attagene cis-reporter transcription factor activity; actives raise or lower the signal. The essentials:
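Read-out: fluorescent reporter mRNA fragments resolved by capillary electrophoresis after RT-PCR. Human HepG2 liver cells carried transfected cis-element reporter units and were dosed for 24 h. Gain or loss of signal fitted relative to DMSO baseline.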

Assay [11] can be described thus: ATG_NF_kB_CIS: Attagene CIS-FACTORIAL HepG2 Assay for human Nuclear Factor Kappa B (NF-kB) (AID 2282991). The settings on record: HepG2 Attagene cis-factorial NF-kB reporter mRNA; actives raise or lower the signal. The essentials: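 HepG2, transient multi-reporter transfection, cis promoter elements (endogenous TFs). 24 h exposure. Total RNA → RT → PCR → 6-FAM label → HpaI → CE. Gain/loss vs DMSO.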

Assay [12] can be described thus: ATG_NRF2_ARE_CIS: Attagene CIS-FACTORIAL HepG2 Assay for human Nuclear Factor Erythroid 2 Related Factor 2 (NFR2) response to Antioxidant Response Elements (ARE) (AID 2282992).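 For AC50: reporter mRNA level measured by RT-PCR and capillary electrophoresis fluorescence.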 The conditions noted are these: HepG2 Attagene ARE/NRF2 reporter, transcription factor activity; actives raise or lower the signal. In short, it runs like this: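 Multiplexed reporter mRNA profiling in HepG2 after a 24 h chemical exposure. Curves fitted in both directions relative to DMSO negative control.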

A short description of assay [13]: ATG_Oct_MLP_CIS: Attagene CIS-FACTORIAL HepG2 Assay for human Octamer-Binding Transcription Factor (Oct) (AID 2282993). The conditions noted are these: HepG2 Attagene cis-factorial Oct reporter, mRNA; actives raise or lower the signal. The essentials:
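Read-out: reporter mRNA via RT-PCR plus capillary electrophoresis of 6-FAM-labelled fragments. Transiently transfected HepG2, 24 h exposure, endogenous TF activity on cis elements. Gain or loss of signal fitted relative to DMSO.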

The target of assay [14] is Cellular tumor antigen p53 (Homo sapiens) (UniProt P04637). As to the kind of experiment: ATG_p53_CIS: Attagene CIS-FACTORIAL HepG2 Assay for human p53 Transcription Factor (AID 2282994). The conditions noted are these: HepG2 p53 cis-element reporter, Attagene mRNA; actives raise or lower the signal. In short, it runs like this: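 Multiplexed reporter mRNA assay in human HepG2 liver cells; cis-regulated units report endogenous factor activity. Values come from bidirectional curve fitting against DMSO negative control after 24 h treatment.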

Assay [15] in a line: ATG_M_06_TRANS: Attagene TRANS-FACTORIAL HepG2 Assay for M06 Transcription Factor (Internal Marker) (AID 2282983; active = hit-call score of the fitted dose curve at least 0.9, where 1 is the maximum). The conditions noted are these: HepG2 Attagene TRANS M06 internal marker reporter. The essentials:
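Transfect HepG2 with MRTUs → dose compounds 24 h → isolate RNA, oligo(dT) RT → PCR with reporter primers → 6-FAM primer extension → HpaI digest → CE fragment analysis. Positive direction vs DMSO.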

In assay [16] the target is Bile acid receptor (Homo sapiens) (UniProt Q96RI1). In words: ATG_FXR_TRANS: Attagene TRANS-FACTORIAL HepG2 Assay for Farnesoid X Receptor (FXR) (AID 2282979; active = hit-call score of the fitted dose curve at least 0.9, where 1 is the maximum;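 note: hits raise reporter mRNA above DMSO so AC50 marks FXR activation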). The settings on record: HepG2 Attagene TRANS FXR-GAL4 reporter transcription. The essentials:
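Transient transfection of HepG2 with multiplexed GAL4-UAS reporter units; exogenous FXR-GAL4 chimera. Dose 24 h → TriZol RNA → oligo(dT) RT → PCR, 6-FAM primer extension, HpaI cut → CE. Gain vs DMSO.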

Inconclusive results are not listed. Active and inactive are the calls of the source. Rule for the calls, unless noted: active = hit-call score of the fitted dose curve at least 0.9, where 1 is the maximum; inactive = score below 0.9.

Sequence of Nuclear respiratory factor 1 (Homo sapiens) (Q16656 whole entry, looked up): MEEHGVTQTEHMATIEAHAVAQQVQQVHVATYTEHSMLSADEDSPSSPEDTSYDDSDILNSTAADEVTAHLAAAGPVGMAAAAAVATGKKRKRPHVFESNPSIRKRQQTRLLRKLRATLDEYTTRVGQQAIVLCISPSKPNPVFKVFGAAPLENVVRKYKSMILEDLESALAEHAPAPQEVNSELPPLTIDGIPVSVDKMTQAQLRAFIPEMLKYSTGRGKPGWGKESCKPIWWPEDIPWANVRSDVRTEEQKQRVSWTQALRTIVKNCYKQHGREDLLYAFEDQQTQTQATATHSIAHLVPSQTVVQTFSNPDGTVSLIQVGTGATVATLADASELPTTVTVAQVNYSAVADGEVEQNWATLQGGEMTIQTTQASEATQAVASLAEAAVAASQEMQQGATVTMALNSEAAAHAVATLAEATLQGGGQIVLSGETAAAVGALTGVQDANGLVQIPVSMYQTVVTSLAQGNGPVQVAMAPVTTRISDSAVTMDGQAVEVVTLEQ
Sequence of Myc proto-oncogene protein (Homo sapiens) (P01106 whole entry, looked up, the tested form may be a part): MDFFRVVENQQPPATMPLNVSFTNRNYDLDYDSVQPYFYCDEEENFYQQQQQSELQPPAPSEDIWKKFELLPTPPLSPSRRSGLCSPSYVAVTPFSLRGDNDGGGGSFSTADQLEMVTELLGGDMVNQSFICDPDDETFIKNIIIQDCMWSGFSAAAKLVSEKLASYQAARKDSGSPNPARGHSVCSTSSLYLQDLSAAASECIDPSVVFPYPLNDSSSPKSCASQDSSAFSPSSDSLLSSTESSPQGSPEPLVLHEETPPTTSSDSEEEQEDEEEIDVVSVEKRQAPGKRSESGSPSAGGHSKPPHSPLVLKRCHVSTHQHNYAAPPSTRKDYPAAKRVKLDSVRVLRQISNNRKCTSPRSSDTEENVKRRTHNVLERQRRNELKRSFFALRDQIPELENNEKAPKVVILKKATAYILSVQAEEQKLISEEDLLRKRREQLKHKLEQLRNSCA
Sequence of Glucocorticoid receptor (Homo sapiens) (P04150 whole entry, looked up, the tested form may be a part): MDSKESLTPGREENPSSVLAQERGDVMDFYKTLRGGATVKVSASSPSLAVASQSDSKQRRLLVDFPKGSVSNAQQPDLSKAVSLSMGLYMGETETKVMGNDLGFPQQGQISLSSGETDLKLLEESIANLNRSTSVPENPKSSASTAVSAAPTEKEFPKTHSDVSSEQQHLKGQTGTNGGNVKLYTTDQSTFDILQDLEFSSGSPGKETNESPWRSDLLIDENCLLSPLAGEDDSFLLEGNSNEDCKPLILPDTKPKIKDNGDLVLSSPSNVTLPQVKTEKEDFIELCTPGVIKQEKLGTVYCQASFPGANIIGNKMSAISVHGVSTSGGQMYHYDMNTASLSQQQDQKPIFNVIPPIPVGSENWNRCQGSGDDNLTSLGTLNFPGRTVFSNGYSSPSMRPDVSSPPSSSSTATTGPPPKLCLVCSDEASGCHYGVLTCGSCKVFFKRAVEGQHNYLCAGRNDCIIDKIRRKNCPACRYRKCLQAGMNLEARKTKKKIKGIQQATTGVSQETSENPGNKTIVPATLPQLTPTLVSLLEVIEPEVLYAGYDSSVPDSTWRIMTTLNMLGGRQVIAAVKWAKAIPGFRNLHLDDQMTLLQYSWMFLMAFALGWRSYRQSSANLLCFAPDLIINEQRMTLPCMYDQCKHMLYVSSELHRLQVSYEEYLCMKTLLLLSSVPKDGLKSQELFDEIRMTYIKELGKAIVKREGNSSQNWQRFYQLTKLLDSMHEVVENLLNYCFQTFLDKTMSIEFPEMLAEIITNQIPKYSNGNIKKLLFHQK
Sequence of Oxysterols receptor LXR-beta (Homo sapiens) (P55055 whole entry, looked up, the tested form may be a part): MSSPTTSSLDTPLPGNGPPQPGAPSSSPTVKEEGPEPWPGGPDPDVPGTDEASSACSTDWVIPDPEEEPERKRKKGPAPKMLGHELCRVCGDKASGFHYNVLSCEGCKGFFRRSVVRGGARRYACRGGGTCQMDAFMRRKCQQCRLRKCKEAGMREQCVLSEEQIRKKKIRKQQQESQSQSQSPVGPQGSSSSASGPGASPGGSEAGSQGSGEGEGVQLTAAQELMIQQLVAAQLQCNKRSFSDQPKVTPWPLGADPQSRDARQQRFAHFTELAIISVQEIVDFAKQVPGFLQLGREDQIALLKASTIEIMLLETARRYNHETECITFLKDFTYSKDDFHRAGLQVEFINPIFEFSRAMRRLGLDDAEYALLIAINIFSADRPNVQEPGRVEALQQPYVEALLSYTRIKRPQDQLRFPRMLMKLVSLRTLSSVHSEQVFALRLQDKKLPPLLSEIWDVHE
Sequence of Hepatocyte nuclear factor 4-alpha (Homo sapiens) (P41235 whole entry, looked up, the tested form may be a part): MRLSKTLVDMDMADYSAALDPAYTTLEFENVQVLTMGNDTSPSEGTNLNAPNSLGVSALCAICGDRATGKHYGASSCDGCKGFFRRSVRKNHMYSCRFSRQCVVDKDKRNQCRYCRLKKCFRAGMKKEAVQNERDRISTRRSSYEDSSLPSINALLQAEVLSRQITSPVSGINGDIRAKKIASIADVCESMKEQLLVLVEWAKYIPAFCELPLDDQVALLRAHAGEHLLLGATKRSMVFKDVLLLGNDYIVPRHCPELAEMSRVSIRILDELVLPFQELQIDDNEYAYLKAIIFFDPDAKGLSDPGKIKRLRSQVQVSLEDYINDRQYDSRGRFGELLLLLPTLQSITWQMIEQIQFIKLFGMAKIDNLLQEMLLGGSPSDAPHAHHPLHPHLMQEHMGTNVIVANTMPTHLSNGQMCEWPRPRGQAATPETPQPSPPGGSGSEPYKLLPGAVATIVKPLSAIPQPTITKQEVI
Sequence of Transcriptional activator Myb (Homo sapiens) (P10242 whole entry, looked up): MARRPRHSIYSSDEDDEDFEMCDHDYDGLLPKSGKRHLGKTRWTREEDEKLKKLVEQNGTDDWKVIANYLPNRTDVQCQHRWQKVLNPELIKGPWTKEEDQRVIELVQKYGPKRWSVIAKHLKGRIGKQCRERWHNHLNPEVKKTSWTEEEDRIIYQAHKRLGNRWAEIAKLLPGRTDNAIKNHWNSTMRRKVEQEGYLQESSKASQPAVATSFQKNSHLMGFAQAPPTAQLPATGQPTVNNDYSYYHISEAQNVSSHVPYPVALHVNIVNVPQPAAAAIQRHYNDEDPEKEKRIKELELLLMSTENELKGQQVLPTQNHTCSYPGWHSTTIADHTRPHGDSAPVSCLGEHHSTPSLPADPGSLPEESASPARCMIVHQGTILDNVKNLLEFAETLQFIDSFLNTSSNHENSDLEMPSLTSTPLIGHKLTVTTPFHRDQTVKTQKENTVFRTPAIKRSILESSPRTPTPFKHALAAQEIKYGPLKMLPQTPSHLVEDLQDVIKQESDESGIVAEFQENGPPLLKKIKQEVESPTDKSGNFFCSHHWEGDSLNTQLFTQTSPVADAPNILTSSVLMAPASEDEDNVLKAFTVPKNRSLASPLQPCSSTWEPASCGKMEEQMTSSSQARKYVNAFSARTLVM
Sequence of Oxysterols receptor LXR-alpha (Homo sapiens) (Q13133 whole entry, looked up, the tested form may be a part): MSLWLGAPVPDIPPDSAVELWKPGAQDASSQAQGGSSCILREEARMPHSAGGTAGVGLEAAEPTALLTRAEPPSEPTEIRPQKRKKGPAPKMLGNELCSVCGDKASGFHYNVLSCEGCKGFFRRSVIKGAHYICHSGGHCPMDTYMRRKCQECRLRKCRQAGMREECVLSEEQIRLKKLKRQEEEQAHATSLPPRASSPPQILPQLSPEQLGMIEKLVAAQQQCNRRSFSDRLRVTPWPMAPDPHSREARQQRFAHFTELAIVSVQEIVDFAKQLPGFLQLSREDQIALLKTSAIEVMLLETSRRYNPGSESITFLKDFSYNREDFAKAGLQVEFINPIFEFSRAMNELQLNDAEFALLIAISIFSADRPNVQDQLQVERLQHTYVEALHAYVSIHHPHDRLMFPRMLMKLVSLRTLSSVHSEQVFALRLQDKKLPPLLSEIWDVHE
Sequence of Cellular tumor antigen p53 (Homo sapiens) (P04637 whole entry, looked up): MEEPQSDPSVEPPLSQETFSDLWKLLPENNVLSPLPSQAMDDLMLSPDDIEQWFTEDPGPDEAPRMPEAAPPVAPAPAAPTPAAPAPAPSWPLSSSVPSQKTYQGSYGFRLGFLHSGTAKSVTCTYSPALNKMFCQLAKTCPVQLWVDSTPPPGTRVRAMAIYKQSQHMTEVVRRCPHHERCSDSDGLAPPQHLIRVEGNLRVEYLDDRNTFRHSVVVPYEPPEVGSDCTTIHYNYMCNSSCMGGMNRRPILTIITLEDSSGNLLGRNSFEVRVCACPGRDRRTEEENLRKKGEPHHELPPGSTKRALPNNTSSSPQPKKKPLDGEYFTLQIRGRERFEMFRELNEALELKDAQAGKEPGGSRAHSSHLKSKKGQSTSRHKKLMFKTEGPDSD
Sequence of Bile acid receptor (Homo sapiens) (Q96RI1 whole entry, looked up, the tested form may be a part): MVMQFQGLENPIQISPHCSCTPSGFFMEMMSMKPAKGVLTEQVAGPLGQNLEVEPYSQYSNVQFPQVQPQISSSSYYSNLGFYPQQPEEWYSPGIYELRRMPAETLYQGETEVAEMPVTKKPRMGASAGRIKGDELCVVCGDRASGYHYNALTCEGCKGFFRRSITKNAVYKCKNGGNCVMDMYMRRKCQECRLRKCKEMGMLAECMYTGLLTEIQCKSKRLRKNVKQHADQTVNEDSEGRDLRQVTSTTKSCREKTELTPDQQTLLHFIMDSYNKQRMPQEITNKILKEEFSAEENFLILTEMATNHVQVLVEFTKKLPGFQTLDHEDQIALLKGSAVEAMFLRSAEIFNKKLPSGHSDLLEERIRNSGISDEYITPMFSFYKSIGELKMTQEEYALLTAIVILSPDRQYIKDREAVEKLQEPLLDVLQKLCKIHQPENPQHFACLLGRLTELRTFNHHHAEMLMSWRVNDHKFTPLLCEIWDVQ

As to `CC(C)(C)c1cc(CCC(=O)OCCSCCOC(=O)CCc2cc(C(C)(C)C)c(O)c(C(C)(C)C)c2)cc(C(C)(C)C)c1O`, the result in [1], in [2], in [3], in assay [4], in assay [5] and in [6] was inactive. Also, the molecule was classed as inactive in assay [7], in [8], in [9], in [10], in assay [11] and in assay [12]. Moreover, the outcome in [13] and in assay [14] was inactive.

Consider `CC(C)(O)C(=O)c1ccc(OCCO)cc1`, for which the result in assay [1], in [2], in [3], in assay [4], in assay [15] and in assay [7] was inactive. The result in [8], in assay [9], in assay [10], in [12], in assay [13] and in [14] was inactive.

Turning to `CC(C)C(=O)OCC=Cc1ccccc1`, the call in assay [1], in assay [16], in [4], in assay [5], in [6] and in assay [7] was inactive. In addition, the molecule was classed as inactive in [8], in [9], in assay [10], in assay [11] and in [13]. The AC50 (in general, the concentration at which the activity in the assay is half-maximal) in [12] was 59.3 µM (active).

On to `NC(N)=NC(N)=NCCc1ccccc1`, for which the molecule was classed as inactive in assay [1], in assay [2], in assay [3], in [4], in assay [7] and in assay [8]. The result in assay [9], in assay [10], in assay [11], in [13] and in [14] was inactive. For the same molecule, the AC50 in [12] was 6.3 µM (active).

Regarding `O=C1OCc2ccccc21`, the molecule was classed as inactive in [1], in [16], in assay [4], in assay [5], in assay [7] and in [8]. Further, the molecule was classed as inactive in assay [9], in assay [10], in assay [12], in assay [13] and in assay [14].

The values above are taken from PubChem BioAssay (EPA / NIEHS).
